In PubChem BioAssay (NCI):
This is part of a sample that, as a whole, favours compounds with a hit. Of some 83,000 tested, about 20% had one in any assay.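 The test compound was applied at a single concentration to cells in 96-well plates for 48 hours, and percent growth was recorded.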 A number with no mark means an inactive call. Active and inactive are the calls of the source. The calls were made as follows: active = growth percent below 10; inactive = the rest.

How the values were obtained:
Test in all cases: NCI-60 one-dose screen, 48 h (100 = growth as untreated, 0 = no growth, -100 = all killed)
Conditions in all cases: 10 µM unless noted
[1] = system: T-47D breast
[2] = system: MDA-MB-435 melanoma
[3] = system: SW-620 colon
[4] = system: MCF7 breast
[5] = system: HCC-2998 colon
[6] = system: KM12 colon
[7] = system: HCT-116 colon

| SMILES | growth [1] | growth [2] | growth [3] | growth [4] | growth [5] | growth [6] | growth [7] |
| --- | --- | --- | --- | --- | --- | --- | --- |
| NC(=O)c1c(NC(=O)c2ccc(F)cc2F)sc2c1CCC(=O)C2 | 32.9% | 74.1% | 19.1% | 51.8% | 89.5% | 17.2% | – |
| COc1cc(-c2nn(C(C)(C)C)cc2-c2ccnc(NCCCNS(=O)(=O)c3ccc(C)cc3)n2)ccc1Cl | 84.6% | 92.2% | 93.7% | 79.8% | 115% | 94% | 67.4% |
| N#Cc1cccc(/C(N)=N/C(N)=N/c2nc3ccccc3s2)c1 | 34.1% | -39% (active) | 22.9% | 23.1% | – | 24.6% | 24% |
| CS(=O)(=O)Nc1cc(-c2ccc3ncc(C#N)c(Nc4cccc(Cl)c4F)c3c2)cnc1Cl | -8.48% (active) | 3.99% (active) | 4.99% (active) | 3.98% (active) | -22.1% (active) | 3.37% (active) | – |
| CC(C)(C)c1ccc(C(=O)Nc2sc3c(c2C(N)=O)CC/C(=N\O)C3)cc1 | 1.45% (active) | 13.6% | 17.6% | 5.51% (active) | 34.3% | 6.97% (active) | – |
| CNC(=O)c1cc(-n2ccc3cc(NC(=O)Nc4ccc(N5CCOCC5)c(C(F)(F)F)c4)ccc32)ccn1 | 47% | 40.2% | 62.5% | 35.3% | 87.4% | 7.44% (active) | – |
| N/C(=N\C(N)=N\c1nc2ccccc2s1)c1ccc2ccccc2c1 | 79.2% | 88.9% | 110% | 79.3% | 116% | 59.5% | 63.5% |
| O=C1CCC(N2C(=O)c3ccc(NS(=O)(=O)c4ccccc4OC(F)(F)F)cc3C2=O)C(=O)N1 (stereo not drawn) | 16.2% | 64.4% | 20.2% | 44.5% | 11% | 40.6% | 96.8% |
| O=C(O)c1cn(C2CC2)c2cc(N3CCN(C(=O)CN4C(=O)CSC4=O)CC3)c(F)cc2c1=O | 106% | 98.6% | 100% | 98.8% | – | 101% | 98.8% |
| C#CCNC1CCC(c2csc(C#C)n2)=C1C (stereo not drawn) | 65.3% | 99.2% | 108% | 61.1% | 107% | 19.1% | 80.9% |
| Cc1nc(-c2ccccc2O)ccc1C(=O)N=Nc1c(O)[nH]c2ccc(Br)cc12 | 88.9% | 102% | 95.9% | 91% | – | 98.3% | 99.1% |
| C=CC(=O)N1CC=C(c2cc3c(N[C@H](C)c4ccccc4)ncnc3[nH]2)CC1 | 71.6% | 95% | 87% | 75.5% | 89.6% | 98.9% | 86.1% |
| C=C(C)[C@@H]1CC[C@]2(COP(=O)(OCC)OCC)CC[C@]3(C)[C@H](CC[C@@H]4[C@@]5(C)CCCNC(C)(C)[C@@H]5CC[C@]43C)[C@@H]12 | 59.1% | 36.5% | 15.3% | 13.8% | -27.4% (active) | 55.7% | -68.8% (active) |
| CCN1CCN(C(=O)[C@]23CCC(C)(C)C[C@H]2C2=CC[C@@H]4[C@@]5(C)Cc6c([nH]c7ccccc67)C(C)(C)[C@@H]5CC[C@@]4(C)[C@]2(C)CC3)CC1 | 72.6% | 91.4% | 98.1% | 78.1% | 106% | 86.2% | 77.7% |
| CNC(=O)c1cc(-c2ccc(NC(=S)Nc3cc(C(F)(F)F)cc(C(F)(F)F)c3)cc2)nc2cccnc12 | 85.1% | 94.9% | 98.1% | 59.6% | 122% | 98.6% | 99% |
| CCOC(=O)C(=O)CC(=O)N1C(=S)NC(=O)C1CC(C)C (stereo not drawn) | 109% | 99.9% | 106% | 95.8% | 97.8% | 98.8% | 95.4% |
| C=C(C)[C@@H]1CC[C@]2(COC)CC[C@]3(C)[C@H](CC[C@@H]4[C@@]5(C)CCCNC(C)(C)[C@@H]5CC[C@]43C)[C@@H]12 | 54.1% | 10.4% | -57.6% (active) | 7.62% (active) | -29.1% (active) | 38.1% | -29.1% (active) |
| COc1ccc(C2c3sc4c(C)cccc4c3Oc3nc(CC(=O)Nc4ccccc4)[nH]c(=O)c32)cc1 (stereo not drawn) | 84.4% | 33.7% | 74.9% | 55.6% | 93.8% | 92.7% | 73.6% |
| Clc1ccc(N/N=c2/oc3ccccc3cc2-c2cc3ccccc3[nH]2)cc1 | 40.4% | -71.4% (active) | 78.7% | 53.3% | 95.6% | 58.1% | 66.9% |
| CS(=O)(=O)Nc1cc(-c2ccc3ncc(C#N)c(NCc4ccccc4)c3c2)cnc1Cl | 0.176% (active) | -6.33% (active) | 4.13% (active) | 6.39% (active) | 4.93% (active) | 8.53% (active) | 4.12% (active) |
